Screens deposited in PubChem by several laboratories.
This is a sample that favours compounds with a hit; in the whole collection about 7.2% have one here.
Efflux pump mplx – inhibitors of Candida efflux pumps in yeast, primary screen, S. cerevisiae, Nile Red, multiplex; S. cerevisiae Candida pump triplex; inhibition, % at 10 µM; actives 0.44% (n = 330,000);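 active = plate passing quality check with inhibition over a set limit, or well fluorescence over plate mean plus 4 SD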;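 also: Nile Red retained in pooled yeast measured as flow cytometry median fluorescence; 0% = buffer negative control and 100% = Enniatin B positive control; higher means more Nile Red kept so more efflux inhibition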
ALR H2O2 inh – inhibitors of human ALR sulfhydryl oxidase, primary screen, biochemical, H2O2 detection, HRP-luminol luminescence, single point. FAD-linked sulfhydryl oxidase ALR (Homo sapiens), P55789. purified ALR, DTT oxidation. inhibition, % (test concentration not listed). actives 3.8% (n = 290,000);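 active = mean replicate inhibition above about 79%, with every replicate also reaching it, limit read from the data; inconclusive = only one of the two criteria met; inactive = mean below limit and not every replicate reaching it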
VLA-4 inh – inhibition in human VLA-4 binding assay, primary screen, VLA-4 allosteric modulator project, MLPCN library, flow cytometry, VLA-4 expressing cells; ligand binding flow cytometry; AID 2557, 2010; inhibition, % (about 7 µM as worked out from the volumes in the protocol); Integrin alpha-4 (Homo sapiens), P13612; actives 0.2% (n = 330,000); in the data active = inhibition above about 50%
SUMO Mot1 rescue – yeast Mot1-301 growth rescue at high temperature, primary screen, SUMOylation pathway inhibitor project, S. cerevisiae, ATP luminescence, 38.5C; S. cerevisiae Mot1-301 growth rescue; percent above DMSO median, 100 means doubled; growth rescue, % at 18.8 µM; actives 1% (n = 320,000);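 active = every valid replicate shows activation above 250% relative to neutral control wells; inactive = the rest, any valid replicate at or below 250%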;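 also: OY570 slx delta 5 strain wells were the positive control but not used for scaling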
AHR activator – AHR activators, primary screen, cell-based, luminescence, luciferase reporter, human; AHR-responsive luciferase reporter cells; activation, % at 5 µM; actives 2.5% (n = 320,000); Aryl hydrocarbon receptor (Homo sapiens), P35869; AID 2796, 2010; in the data active = activation above about 47%;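 also: 0% = vehicle wells and 100% = reference agonist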
Target sequence (P35869 whole entry, looked up): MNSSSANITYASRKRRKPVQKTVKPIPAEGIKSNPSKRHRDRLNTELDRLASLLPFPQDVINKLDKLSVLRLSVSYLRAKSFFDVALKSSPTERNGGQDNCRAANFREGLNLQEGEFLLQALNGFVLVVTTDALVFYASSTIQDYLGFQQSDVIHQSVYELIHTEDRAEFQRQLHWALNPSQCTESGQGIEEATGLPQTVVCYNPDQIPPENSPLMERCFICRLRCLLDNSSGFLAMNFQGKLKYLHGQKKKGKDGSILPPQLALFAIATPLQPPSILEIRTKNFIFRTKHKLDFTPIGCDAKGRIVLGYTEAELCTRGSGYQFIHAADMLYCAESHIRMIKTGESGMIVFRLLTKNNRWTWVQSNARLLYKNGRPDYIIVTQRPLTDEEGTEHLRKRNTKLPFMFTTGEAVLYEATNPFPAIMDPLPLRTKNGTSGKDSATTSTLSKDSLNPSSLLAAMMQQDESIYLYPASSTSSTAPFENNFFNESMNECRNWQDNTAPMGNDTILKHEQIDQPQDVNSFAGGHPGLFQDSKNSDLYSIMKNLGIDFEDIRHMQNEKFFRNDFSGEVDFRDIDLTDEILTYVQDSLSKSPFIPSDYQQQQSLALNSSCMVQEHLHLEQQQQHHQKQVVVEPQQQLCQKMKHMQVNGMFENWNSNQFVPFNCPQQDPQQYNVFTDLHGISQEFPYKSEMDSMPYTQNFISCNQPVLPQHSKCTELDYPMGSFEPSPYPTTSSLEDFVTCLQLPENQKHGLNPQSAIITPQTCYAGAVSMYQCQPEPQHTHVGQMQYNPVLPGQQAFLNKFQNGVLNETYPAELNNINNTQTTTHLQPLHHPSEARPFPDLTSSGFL
Bfl-1 A1 inh – caspase 3/7 activation in MEF A1-2A-BIM cells, primary screen, A1 inhibitor project, cell-based, luminescence, HTS; Caspase-Glo 3/7 luminescence, 3 h; percent of clofoctol response, vehicle zero; actives 0.066% (n = 330,000); caspase activation, % (no concentration beside the values);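 active = over half of replicate activation scores above 10%, or exactly half above 10 with the replicate mean above 10; inconclusive = replicate mean below 10 yet half the replicates above 10; inactive = over half of replicates below 10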
Starred values were filed as active, the others as inactive; ? = inconclusive; nt = no result shown.

SMILES	Efflux pump mplx	ALR H2O2 inh	VLA-4 inh	SUMO Mot1 rescue	AHR activator	Bfl-1 A1 inh
NC(=O)c1cc(Br)cc(C2CCCCC2)c1O	0	92*	0	141	1	1
Cc1nn(-c2ccccc2)c(N)c1N=Nc1ccc2ccccc2c1	0	-17	4	1	155*	1
COc1ccc(CN2C[C@H]3CCCN3c3cc(Br)ccc3S2(=O)=O)cc1	0	nt	nt	nt	nt	nt
Cc1ccccc1C(=O)NNC(=S)NC(=O)c1ccccc1	3	98*	6	-10	1	-1
O=c1cc(-c2cccc3ccccc23)[nH][nH]1	0	88*	10	277	2	0
COc1ccccc1OCc1ccc(C(=O)NC2CCCCC2)o1	0	5	11	5	3	0
O=C(CSc1nnc2n1CCCN2)c1ccc([N+](=O)[O-])cc1	0	97*	7	10	3	0
CC(NCc1cc(Br)ccc1OCC(=O)NCc1ccccc1)c1ccccc1 (centres undefined)	0	nt	30	nt	7	0
CCOC(=O)C1C(=O)CC(C)(O)C(C(=O)OCC)C1c1ccc(F)cc1 (centres undefined)	0	-3	-10	-5	0	1
Cc1ccc(S(=O)(=O)/N=C(/Nc2ccc([N+](=O)[O-])cc2)c2ccccc2)cc1	0	0	-4	-16	1	1
O=C(O)COc1ccccc1-c1nc(-c2ccccc2)c(-c2ccccc2)[nH]1	0	98*	-5	64	0	0
Cc1ccc(C(=O)Nc2sc3c(c2C#N)CCCCC3)cc1C	0	nt	-10	14	71*	-3
O=C(NCc1ccc(-c2nc3ccccc3s2)cc1)c1ccco1	0	7	1	4	-1	-9
CC(=O)Nc1ccc(N2CCCCC2)c(C(=O)Nc2cccc(C)c2)c1	0	97*	1	-14	2	1
CN1CCN(c2ccccc2NC(=O)c2cc(Br)ccc2Cl)CC1	0	4	8	5	55*	0
CCn1c(SCC(=O)Nc2cccc(NC(C)=O)c2)nc2c([nH]c3ccccc32)c1=O	0	3	11	7	57*	-1
Clc1cc(Cl)c2nc(N3CCCCC3)sc2c1	0	-3	12	-11	25	-7
CCSCc1nnc(SCC(=O)Nc2cccc(SC)c2)n1C	0	98*	0	115	2	-1
O=C(CSc1nc2[nH]c(=O)cc(O)c2s1)Nc1ccc(Br)cc1	0	82*	-6	-11	-1	0
Cc1nc2sc(C(=O)OC(C)C)c(N)c2c(C)c1C	0	nt	12	5	12	0
Cc1ccc(S(=O)(=O)/N=C2/C=C(Sc3ncn[nH]3)C(=O)c3ccccc32)c(C)c1	0	-5	4	-5	50*	0
COC(=O)C1Cc2c([nH]c3ccccc23)CN1C(C)=O (centres undefined)	0	-18	2	-4	15	1
Cc1cccc(NC(=S)N(CCN2CCOCC2)Cc2ccccc2F)c1	0	-2	4	98	2	0
CC1(C)Cc2c(c(-c3ccccc3)nc3sc4c(=O)[nH]c(=S)[nH]c4c23)CO1	0	nt	4	-8	-2	1
O=C(NCc1cccs1)C1CCC(=O)N1C1CCCCC1 (centres undefined)	0	-1	39	-1	-2	1
SMILES	Efflux pump mplx	ALR H2O2 inh	VLA-4 inh	SUMO Mot1 rescue	AHR activator	Bfl-1 A1 inh
Cc1nn(Cc2ccc(Cl)cc2Cl)c(C)c1NC(=O)CCl	0	90*	7	0	1	-1
CC1(C)Cc2c(sc(NC(=O)C(=O)N3CCCCC3)c2C(N)=O)CO1	0	7	2	-6	3	1
CC(=O)Nc1ccc(N=Nc2c(C)[nH]n(C(N)=S)c2=O)cc1	0	41	6	4	5	-7
O=[N+]([O-])c1ccc2[nH]c3c(c2c1)CCCC3	0	98*	5	133	-4	1
O=C(Nc1cccc(-c2nc3cccnc3s2)c1)c1ccco1	0	nt	-5	271	41	0
NC(=S)N=Nc1c(O)n(CCCl)c2ccccc12	0	3	4	-32	-1	0
CC[n+]1c(/C=C/Nc2ccccc2)oc2ccccc21	0	7	-246	-7	109*	0
CCC(=O)NCc1csc(-c2cccs2)n1	0	94*	10	169	4	0
COc1ccc(CCN2C(=O)CC(Nc3ccc(N4CCOCC4)cc3)C2=O)cc1OC (centres undefined)	0	99*	-3	6	11	0
CC1Cc2ccccc2N1C(=O)CN1C(=O)CN(C)C(=O)c2ccccc21 (centres undefined)	0	nt	-6	4	5	0
Cc1ccc(NC(=O)C(C)Sc2nc(-c3ccccc3)cc(=O)[nH]2)cc1 (centres undefined)	0	-21	1	258	4	2
CCN(CC)c1ccc(/C=N/N2C(C)CCCC2C)c(O)c1 (centres undefined)	0	98*	-29	10	14	0
CCc1ccc(-n2cccc2/C=C2/C(=N)N3C(=NC2=O)SN=C3S(C)(=O)=O)cc1	0	58	13	-5	-1	1
COc1ccc(OC)c(NC(=O)CSc2nc3[nH]c(=O)cc(O)c3s2)c1	0	-18	-3	1	-1	0
Clc1ccccc1OCCCCn1ccnc1	0	-7	1	-9	74*	-1
CCCCc1nc(N2CCOCC2)c(C#N)c2c1COC(C)(C)C2	0	100*	-8	-6	-1	0
CCCC[C@@H]1CCCO[C@@](C(=O)NCc2ccc(C)o2)(C(F)(F)F)C1	nt	90*	nt	-2	3	-1
Cc1ccc(CNC(=O)c2cc3c(-c4ccc(Cl)cc4)nn(C)c3s2)o1	0	80*	0	247	46	0
CS(=O)(=O)Nc1ccc(C2=NN(C(=O)c3ccco3)C(c3ccc(F)cc3)C2)cc1 (centres undefined)	1	-5	9	114	9	0
